ELG1 DNA repair: blocks ELG1-dependent DNA repair in HEK293T cells. HEK293T ELG1-luciferase reporter, luminescence, 16 h; DNA damage induced by 5-fluorouridine. Potency, µM (titrated, usually from 46.1 µM), usual class: inhibitors. actives 2.3% (n = 330,000); further: nearly all actives have a fitted effect of over 55% in size
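Luminescence from the luciferase reporter, measured 30 min after ONE-Glo reagent at room temperature, was the read-out. Beforehand, 2,000 cells per well were exposed for 16 hr at 37 °C to 5-fluorouridine together with compound or vehicle.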
DT40 TDP1 CPT: growth inhibition of DT40 Tdp1-/-;hTDP1 cells with camptothecin (screen for TDP1 inhibitors) | chicken DT40 Tdp1-/-;hTDP1 cells + 20 nM CPT, ATP luminescence, 48 h | Potency, µM (doses to about 46.2 µM), usual class: inhibitors | actives 12% (n = 420,000) | AID 686979; further: nearly all actives have a fitted effect of over 55% in size
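Chicken DT40 Tdp1-/- cells complemented with human TDP1, 400 cells/well, exposed to compounds plus 20 nM camptothecin for at least 48 h at 37 C; viability read as ATP content by CellTiter-Glo luminescence.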
HT1080-NT tox: kills 2HG-producing HT-1080-NT fibrosarcoma cells | HT-1080-NT fibrosarcoma viability, CellTiter-Glo ATP luminescence, 48 h | Potency, µM (series often up to 46.1 µM), usual class: cytotoxic | AID 686970 | actives 1.6% (n = 360,000);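 further: NT is the 2HG producing partner of a matched IDH1 knockdown line; nearly all actives have a fitted effect of over 55% in size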
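Luminescent CellTiter-Glo readout after 48 hours of compound exposure at 37 degrees C defined viability of HT-1080-NT cells. Activity was normalized to DMSO wells and cell-free media wells; concentration-response curves were fitted and assigned curve classes.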
IL1B secr inh: inhibitors of inflammasome signaling (IL-1 beta secretion) | THP-1 LPS/ATP IL-1B secretion, AlphaLISA, 16 h; stronger effect = lower value | activity change, % at 57.5 µM | actives 4.7% (n = 360,000) | AID 743279; in the data active means activity change below about -50%; inconclusive means mostly about -30% to -49%
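THP-1 cells pretreated 1 hr with compounds (up to 57.5 uM final), then stimulated with LPS (250 ng/mL final) plus ATP (1.25 mM final); secreted IL-1B measured by AlphaLISA after 16 hr, decreased signal indicating inhibition.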
TDP1 cell noCPT: qHTS for Inhibitors of human tyrosyl-DNA phosphodiesterase 1 (TDP1): qHTS in cells in absence of CPT; DT40 Tdp1-/- hTDP1 cells, no CPT, ATP luminescence, 48 h; actives 15% (n = 420,000); Potency, µM (top dose mostly 46.2 µM), usual class: inhibitors; further: nearly all actives have a fitted effect of over 55% in size
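Stably hTDP1-transfected Tdp1-null chicken DT40 cells were treated with library compounds minus camptothecin and grown for at least 48 hr at 37 °C, after which cellular ATP was quantified by luminescence.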
HT1080 IDH1KD tx: toxicity to HT-1080 IDH1 knockdown cells (counter line) | HT-1080 IDH1 knockdown viability, ATP luminescence, 48 h | Potency, µM (titrated, usually from 46.1 µM), usual class: cytotoxic | actives 2% (n = 360,000)
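IDH1KD HT-1080 cells, 750/well, RPMI + 5% FBS; compound pinned after 2 h settling; 48 h, 37 °C; CellTiter-Glo luminescence; % activity normalised to DMSO and no-cell wells; curves fitted, classed by r2 and efficacy.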
A number is an active result; n = inactive; u = inconclusive; x = no result shown; [ ] = remark or other dose. A selection: hits, their analogues and other compounds. The true share with any hit is near 19%. Unless noted, the call rests on the fitted dose curve; in most records, active means well fitted curve in the direction sought with a large enough effect; inconclusive means small, poorly fitted or top-dose-only effect, or another doubt; inactive means no such curve, though single readings can be large; an effect the other way counts as inactive or inconclusive.

SMILES | ELG1 DNA repair | DT40 TDP1 CPT | HT1080-NT tox | IL1B secr inh | TDP1 cell noCPT | HT1080 IDH1KD tx
O=C(NC(=S)Nc1cccc([N+](=O)[O-])c1)C1CCCCC1 | n | n | n | n | n | n
CCCCCCCCCCCCCCCC[N+](C)(C)Cc1ccc(F)cc1 | x | 6.5µM | n | -74 | 7.3µM | n
Cc1ccc(-n2ncc(C(=O)N3CCN(C(=O)c4ccco4)CC3)c2C2CCN(C(=O)OC(C)(C)C)CC2)cc1C | n | n | n | n | n | n
O=C(Nc1ccc(F)c(Cl)c1)C1Cc2c(-c3ccccc3Oc3ccccc3)ccnc2O1 (stereo not given) | x | u | 13µM | u | u | n
O=C(Nc1ccc([N+](=O)[O-])cc1)Nc1cnccn1 | n | u | n | u | 16µM | n
COc1ccc(NC(=O)[C@@H](c2ccccc2)N2Cc3ccccc3C2=O)cc1OC | x | n | x | x | n | x
COC(=O)c1ccccc1NC(=O)CN(c1ccccc1OC)S(C)(=O)=O | x | n | x | x | n | x
CS(=O)(=O)c1ccc(C(=O)OCC(=O)N2CCCc3ccccc32)cc1 | n | n | n | n | n | n
Cc1nc2ccccc2n1S(=O)(=O)c1ccc(Br)cc1 | n | n | n | n | n | n
CN(Cc1ccc(Br)cc1)C(=O)CCN1C(=O)c2cccc([N+](=O)[O-])c2C1=O | u | n | n | n | n | n
Cc1ccn2c(NC(=O)c3ccccc3)c(-c3ccccc3)nc2c1 | n | n | n | n | n | n
CCn1c(CSCc2ccc(Cl)cc2)n[nH]c1=S | u | u | n | n | 8.2µM | n
COc1ccc(-n2cc(C(=O)Nc3ccccc3C#N)c3ccccc3c2=O)cc1 | x | n | x | x | u | x
CCOC(=O)C1=C(C)N=c2s/c(=C/c3ccc(OCC(=O)O)c(OC)c3)c(=O)n2C1c1ccc(Cl)cc1 (stereo not given) | x | n | n | n | u | n
CCOc1ccccc1N(CC(=O)NC1CCCCC1)C(=O)c1nsc(Cl)c1Cl | u | n | n | n | 26µM | n
O=C(O)c1ccc(C=C(c2nc3ccccc3s2)c2nc3ccccc3s2)cc1 | n | u | u | -108.4 | n | u
CCOC(=O)N1CCN(C(=O)CS(=O)(=O)c2cn(Cc3ccc(Cl)cc3)c3ccccc23)CC1 | u | 23µM | n | n | 16µM | n
CCOC(=O)c1c(C)c(C)n(Cc2ccc(OC)c(OC)c2)c1C | n | 21µM | n | n | 18µM | n
C=CCOc1cccc(C(=O)/C=C2/C(=O)Nc3ccccc32)c1 | n | 7.31µM | 18.4µM | u | 6.51µM | u
CC(=O)N1c2ccc(S(=O)(=O)NCCC(=O)Nc3ccc(Br)c(C)c3)cc2CC1C (stereo not given) | x | 8.2µM | x | x | 5.2µM | x
CCOC(=O)C1(CCc2ccccc2)CCN(C(=O)CCn2cncn2)CC1 | u | n | n | n | n | n
CCN1CCCC1CNC(=O)c1ccc2c(c1)N(Cc1ccccc1F)C(=O)c1ccccc1S2(=O)=O (stereo not given) | n | n | n | n | n | n
C1=C(c2ccccc2)Nc2ncnn2C1c1ccccc1 (stereo not given) | x | n | n | n | n | n
CN(C)c1ccc(NC(=O)c2ccc(Cn3cc([N+](=O)[O-])cn3)cc2)cc1 | u | u | n | n | u | u
CCOC(=O)C1=CN(CC)S(=O)(=O)NC1c1cccc(OC)c1 (stereo not given) | n | n | n | n | n | n
SMILES | ELG1 DNA repair | DT40 TDP1 CPT | HT1080-NT tox | IL1B secr inh | TDP1 cell noCPT | HT1080 IDH1KD tx
Cn1cnc([N+](=O)[O-])c1S(=O)(=O)Oc1ccccc1 | x | 0.65µM | u | -94 | 1µM | 23µM
CCOc1ccc(NS(=O)(=O)c2ccc3[nH]c4c(c3c2)CCCCC4)cc1 | x | 23µM | x | x | 18µM | x
CN1CCN(C(=O)CSc2nc(-c3cccs3)cc(-c3cccs3)c2C#N)CC1 | u | u | n | n | 18µM | n
CC(=O)CCCC(NS(=O)(=O)CCC(Cl)(Cl)Cl)c1ccccc1 (stereo not given) | n | n | n | n | n | n
C[C@@H](C(=O)O)[C@@H]1C[C@@]1(C)[C@@H](NC(=O)OCc1ccccc1)c1ccccc1 | n | n | n | n | n | n
CN(CC(=O)Nc1ccc(F)c(F)c1F)C(=O)CCCSc1nc2ccccc2[nH]1 | n | u | n | n | u | n
CCC(=O)N1c2ccc(S(=O)(=O)CCC(=O)N3CCN(c4ccccc4F)CC3)cc2CC1C (stereo not given) | n | u | n | n | 16µM | n
O=c1c2sccc2n(Cc2cccc(F)c2)c(=O)n1-c1ccc(F)cc1 | n | 15µM | n | n | 18µM | u
CCCCCCCCCCCCC[N+](C)(C)Cc1ccccc1 | x | 0.65µM | x | x | 0.58µM | x
O=C1COc2ccc(-c3n[nH]c(=O)c4ccccc34)cc2N1 | n | n | n | n | u | n
O=C(CCCN1CCN2CCCC2C1)c1ccc(F)cc1 (stereo not given) | x | n | x | x | n | x
CCn1c(/C=C/c2ccc(F)cc2)nc2ccccc2c1=O | n | u | n | x | u | n
CC1CCN(c2ccc(NC(=O)c3ccc([N+](=O)[O-])o3)cc2)CC1 | u | 4.6µM | 16µM | -109 | 3.3µM | 7.3µM
O=C(NCCO)c1cn(C2CCCN(Cc3cccc(C(F)(F)F)c3)C2)nn1 (stereo not given) | x | n[9.04 µM] | x | x | n | x
CCN(c1ccccc1)c1nnc(NC(=O)Nc2ccccc2F)s1 | x | u | x | x | 2.59µM | x
CC(=O)c1c(C)oc2ccc(N(C(=O)Oc3ccccc3)S(=O)(=O)c3ccc(C(C)(C)C)cc3)cc12 | x | 5.2µM | x | x | 9.2µM | x
CCN(CC)S(=O)(=O)c1ccc(Cl)c(NC(=O)COC(=O)c2ccc(O)cc2)c1 | u | u | n | n | u | n
O=C(CSc1nnc(-c2ccco2)n1Cc1ccccc1)NC(=O)NCc1ccccc1 | 18µM | u | n | n | u | n
O=C(C1COc2ccccc2O1)N(Cc1cccnc1)c1nc2ccc(F)cc2s1 (stereo not given) | x | n | x | x | n | x
CCCCN(CCO)c1ncnc2sc(-c3ccccc3)cc12 | n | u | n | x | 16µM | u
COc1cccc(N2CCN(c3ncnc4c3[nH]c3ccccc34)CC2C)c1 (stereo not given) | 4.6µM | x | x | x | x | x
N#Cc1cc(NC(=O)c2ccc(F)cc2)c(=O)n2c1[nH]c1ccccc12 | 6.5µM | x | x | x | x | x
Cc1cccc(-c2noc(CN(C)C(=O)c3ccoc3C)n2)c1 | n | n | n | n | u | n
CCOc1ccc(CCNC(=O)c2ccc3c(=O)[nH]c4c(C(=O)NC(C)C)sc(=S)n4c3c2)cc1 | u | 23.1µM | n | n | 13µM | n
O=C(c1ccco1)N(CCC(c1ccccc1)c1ccco1)Cc1ccccc1 (stereo not given) | n | u | n | n | u | n

Screening data from PubChem BioAssay.
